Results from PubChem BioAssay AID1920062 (Sanford-Burnham Center for Chemical Genomics, 2024).
In all, about 370,000 compounds went through this assay and about 400 (0.11%) were called active. The sample as a whole holds a higher share of actives than the screen did. A number with no mark means an inactive call.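 The calls were made as follows: active = activation at 10 µM reaching about 35% in either raw or pattern-adjusted values (limit read from the data); inactive = the rest.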

These molecules were tested against Atrial natriuretic peptide receptor 2 (Homo sapiens) (UniProt P20594) (assay: GC-B stimulated cGMP production enhancers – HEK293 GC-B cells, cGMP TR-FRET, EC30 CNP, primary screen (AID 1920062)). Conditions: at 10 µM, active compounds read high, 0% at EC30 CNP, 100% saturating CNP.
Atrial natriuretic peptide receptor 2 (Homo sapiens), sequence (P20594 whole entry, looked up): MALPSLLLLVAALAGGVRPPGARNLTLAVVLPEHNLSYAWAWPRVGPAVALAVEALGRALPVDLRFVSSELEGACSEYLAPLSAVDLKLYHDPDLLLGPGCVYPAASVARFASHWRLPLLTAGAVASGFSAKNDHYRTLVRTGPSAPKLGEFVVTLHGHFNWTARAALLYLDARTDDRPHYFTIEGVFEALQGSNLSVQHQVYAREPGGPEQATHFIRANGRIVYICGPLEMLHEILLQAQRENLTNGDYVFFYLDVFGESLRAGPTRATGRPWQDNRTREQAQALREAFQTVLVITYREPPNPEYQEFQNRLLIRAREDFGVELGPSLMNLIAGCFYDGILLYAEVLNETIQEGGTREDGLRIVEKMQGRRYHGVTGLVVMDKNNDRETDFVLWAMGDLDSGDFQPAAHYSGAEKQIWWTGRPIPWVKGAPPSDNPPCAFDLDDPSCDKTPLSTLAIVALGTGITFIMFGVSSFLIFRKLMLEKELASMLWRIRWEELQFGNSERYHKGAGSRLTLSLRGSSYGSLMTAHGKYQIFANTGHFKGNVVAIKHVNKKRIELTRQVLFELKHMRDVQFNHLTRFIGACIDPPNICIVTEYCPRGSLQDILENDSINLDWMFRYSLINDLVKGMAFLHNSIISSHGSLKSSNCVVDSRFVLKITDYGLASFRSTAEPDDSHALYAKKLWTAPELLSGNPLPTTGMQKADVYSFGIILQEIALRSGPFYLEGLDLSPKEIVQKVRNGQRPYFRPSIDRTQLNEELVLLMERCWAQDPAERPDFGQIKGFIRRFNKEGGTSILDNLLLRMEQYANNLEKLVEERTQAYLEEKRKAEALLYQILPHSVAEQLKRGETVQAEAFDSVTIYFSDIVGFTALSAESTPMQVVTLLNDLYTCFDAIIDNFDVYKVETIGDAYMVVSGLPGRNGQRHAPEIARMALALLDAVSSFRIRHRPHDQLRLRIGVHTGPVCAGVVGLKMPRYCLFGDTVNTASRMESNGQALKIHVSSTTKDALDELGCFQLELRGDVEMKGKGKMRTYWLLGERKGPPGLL

Row | SMILES | activation
1 | O=C(CC1CCCCC1)NCc1ccccc1 | 0.16%
2 | CCOC(=O)c1ccccc1NC(=O)COC(=O)C(Cc1c[nH]c2ccccc12)NC(C)=O (configuration not stated) | -17.1%
3 | COC(=O)c1ccc2nc(-c3ccc(Cl)cc3)c(Cc3cccc(F)c3)n2c1 | 41.9% (active)
4 | Cc1c2cnn(CC(=O)NCc3ccccn3)c(=O)c2c(C)n1Cc1ccc(Cl)cc1 | 0.59%
5 | COCCCN1C(=O)c2ccc(C(=O)OCC(=O)NCc3ccccc3OC)cc2C1=O | -7.6%
6 | CCOC(=O)C1CCN(C(=O)Cc2c(C(=O)O)[nH]c3ccccc23)CC1 | -0.71%
7 | CN(CC(=O)Nc1ccccc1Cl)C(=O)COc1cccc2c1OC(C)(C)C2 | -1.31%
8 | CCCCNC(=O)c1nc(C2CCN(S(=O)(=O)c3ccc(F)c(F)c3)CC2)oc1-c1cccc(C(F)(F)F)c1 | 1.59%
9 | C/C(Cl)=C\Cn1c(Nc2cccc(C)c2)nc2c1c(=O)n(C)c(=O)n2C | 45.4% (active)
10 | Cc1cnc(C)c(N2CCN(C(=O)C3CCC(=O)N(CCc4cccc(F)c4)C3)CC2)n1 (configuration not stated) | 1.57%
11 | CCCCCN(C(=O)NC(=O)Nc1ccccc1OC)S(C)(=O)=O | 0.44%
12 | Cn1c(CC2Sc3ccccc3NC2=O)nnc1SCC(=O)c1ccc(Cl)cc1 (configuration not stated) | -0.22%
13 | CCN(Cc1ccccc1)C(=O)CCS(=O)(=O)c1ccc2c(c1)oc(=O)n2C | 4.57%
14 | Nn1c(SCC(=O)Nc2ccc(S(N)(=O)=O)cc2)nnc1-c1n[nH]c2c1CCC2 | -3.98%
15 | O=C(Cc1ccc(-n2c(=O)c3sccc3n(Cc3ccc(F)cc3)c2=O)cc1)NCc1ccco1 | 6.68%
16 | CCOc1ccc(-n2cnc3c(=O)[nH]c(N)nc32)cc1 | 20.7%
17 | O=C1CCC(=O)N(c2ccccc2)N1 | 0.63%
18 | C/C=C/c1ccc(OCCOc2ccc(C=O)cc2OC)c(OC)c1 | -3.69%
19 | C=CCC1(CC=C)CCCN1C(=O)c1cc(COc2ccc(-n3cncn3)cc2)on1 | -1.1%
20 | Cc1ccc(C(=O)COC(=O)CCCC(=O)NC2CCCCC2)cc1[N+](=O)[O-] | -3.79%
21 | O=C1CC(=O)Nc2cc(S(=O)(=O)N3CCN(c4cccc(C(F)(F)F)c4)CC3)ccc2N1 | 1.05%
22 | CC(Oc1ccc(F)cc1F)C(=O)/C=C/N(C)C (configuration not stated) | 1.84%

Row | SMILES | activation
23 | CCN(CC)C(=O)Cn1cc(S(=O)(=O)CC(=O)NCc2ccc3c(c2)OCO3)c2ccccc21 | 2.01%
24 | Cc1ccc(SCC(=O)NNC(=O)c2ccc(S(C)(=O)=O)cc2)cc1 | 4.75%
25 | CCc1nc2c(OCc3ccccc3)cccn2c1N(C)C(=O)c1ccco1 | 3.48%
26 | O=C(Nc1nccs1)C1CCN(S(=O)(=O)c2ccc(Cl)c(C(F)(F)F)c2)CC1 | -2.77%
27 | C=CCn1nc(C(=O)OCC)cc1-c1sc(NC(=O)c2ccccc2)nc1C | 3.57%
28 | CCOCCCNC(=O)Cc1cc(=O)[nH]c(=O)[nH]1 | -0.88%
29 | Cc1nc(C(F)(F)F)ccc1C(=O)N1CCC1(C)C(=O)NS(=O)(=O)c1ccc(F)cc1F (configuration not stated) | 1.28%
30 | CC(=O)Nc1cccc(-c2cc(NC(C)=O)c3ncc(-c4ccccc4)n3c2)c1 | 5.87%
31 | CCCc1c(C)nc2scc(-c3ccc(Cl)cc3)n2c1=O | 3.02%
32 | COCCn1c(CN2CCC(Cc3ccccc3)CC2)nc2c1c(=O)n(C)c(=O)n2C | -2.04%
33 | CCn1c(=O)c([N+](=O)[O-])c(NCc2ccc3c(c2)OCO3)c2ccccc21 | 38.9% (active)
34 | CC[C@]1(C(=O)OC)[C@H]2C(=O)N(C)C(=O)[C@H]2[C@H]2CN(C)C(=NCc3ccccc3)N21 | -1.82%
35 | O=C1OCC2=C1C(c1ccccc1)CC(=O)N2c1cccc(F)c1 (configuration not stated) | 3.79%
36 | CCOc1c(Br)cc(/C=C2\C(=O)N(CCC#N)N=C2C)cc1OC | 51.6% (active)
37 | C[C@H]1NS(=O)(=O)c2cc(Cl)ccc2O[C@@H]1c1ccccc1 | 1.13%
38 | COc1cccc(COC(=O)C2CCN(S(=O)(=O)c3cccs3)CC2)c1OC | 1.88%
39 | COc1ccccc1C(=O)CSc1nnc(-c2ccccn2)n1-c1ccccc1 | -3.37%
40 | CC(=O)NC(Cc1ccc(F)cc1)C(=O)O (configuration not stated) | 7.58%
41 | Nc1nnc(SCC(=O)NCC(=O)Nc2ccc(F)c(F)c2F)s1 | -0.75%
42 | N#Cc1ccc(OCCN2C(=O)NC3(CCSC3)C2=O)cc1 (configuration not stated) | 1.75%
43 | CC1CN/C(=C\C(=O)c2ccc(Br)cc2)C(=O)N1 (configuration not stated) | -4.27%
44 | CC(C)n1c(-c2ccncc2)n[nH]c1=S | 5.74%

Row | SMILES | activation
45 | Cc1ccc(C(=O)N2CCCC(c3ccccc3)=N2)cc1 | 2.95%
46 | Cc1ccc(C)n1-c1ccncc1 | 1.81%
47 | CCCOc1ccc(CN(CCO)CCO)cc1C(=O)OC | 3.92%
48 | O=C1Nc2ccccc2NC(c2ccc3c(c2)OCO3)=C1N(Cc1ccc(F)cc1)C(=O)c1ccco1 | -16.8%
49 | COc1ccc(OC)c(NC(=O)c2cnn(-c3ccccc3Cl)c2NC(=O)c2ccco2)c1 | -0.32%
50 | COC(=O)c1ccc([C@@H](O)[C@H](C)C(=O)CC(=O)OC(C)(C)C)cc1 | 5.42%
51 | CC(=O)c1cccc(-n2nnnc2SCC(=O)NNC(=O)C2CCCCC2)c1 | 1.65%
52 | CCn1c(SCC(=O)NNC(=O)c2ccc(OC)cc2)nnc1C(C)C | 1.41%
53 | COc1ccc(S(=O)(=O)N2CCN(C)CC2)c(C)c1 | -1.64%
54 | COC(=O)c1ccc2nc(C3CCCCC3)c(Cc3cccc(F)c3)n2c1 | 3.29%
55 | CCN(CC(=O)NCCCN1CCOCC1)S(=O)(=O)c1cc(Cl)ccc1Cl | -0.24%
56 | COc1ccc(CNC(=O)COC(=O)CCS(=O)(=O)c2ccc(C)cc2)cc1OC | -7.76%
57 | CCOC(=O)Cc1c(C)nc2c(C#N)c(C)nn2c1C | 6.49%
58 | CCCc1nc2ccccc2c(C(=O)OCc2nnc(-c3cc(OC)c(OC)c(OC)c3)o2)c1CC | 27.3%
59 | C/C(=N\N(C)C)c1ccc(OCCOc2ccc([N+](=O)[O-])cc2)cc1 | 4.4%
60 | c1ccc(CSc2ncnc3c2sc2nc(N4CCOCC4)c4c(c23)CCCC4)cc1 | -0.49%
61 | O=C(CSc1n[nH]c(=O)n1-c1ccccc1)Nc1ccccc1C(F)(F)F | -2.36%
62 | O=C(CCSc1ccccc1)N1CCN(c2ccccc2F)CC1 | -0.35%
63 | Cc1ccccc1C(=O)OC1OC(=O)C(Cl)=C1Nc1ccccc1 (configuration not stated) | 2.61%
64 | COc1cc(CCC(=O)N2CCN(c3ccccc3Cl)CC2)cc(OC)c1OC | -3.86%
65 | CC1CCCCN1S(=O)(=O)CCNC(=O)c1ccccc1 (configuration not stated) | -2.73%
66 | COC(=O)[C@@H]1C[C@@]2(O)[C@@H](O)[C@@H](O)[C@@H](O)C[C@H]2N1Cc1ccc(C)s1 | -2.84%

Row | SMILES | activation
67 | Cc1ccc(/C=C(\C#N)C(=O)Nc2cccc3ncccc23)o1 | -4.94%
68 | CC1(c2ccc(Cl)cc2Cl)NC(=O)N(CC(=O)Nc2cccnc2Cl)C1=O (configuration not stated) | 3.74%
69 | CC1(C)O[C@@H]2[C@H](O1)[C@@H](COS(=O)(=O)O)O[C@H]2n1ccc(=O)[nH]c1=O | 1.28%
70 | Cc1ccc(CN(N=Nc2nonc2N)c2nonc2N)c(C)c1 | 42.7% (active)
71 | O=C(Oc1ccc(C(=S)N2CCOCC2)cc1)c1ccc(F)cc1 | -0.5%
72 | N#CC1(NC(=O)COc2ccc3oc4ccccc4c3c2)CCCCC1 | -3.84%
73 | c1coc(CCNc2ncnc3ccc(-c4ccc5c(c4)OCO5)cc23)c1 | 50.1% (active)
74 | COC(=O)CN(c1cccc(C(C)=O)c1)S(C)(=O)=O | -0.3%
75 | O=C(NCc1ccc2c(c1)OCO2)c1sccc1Br | 8.92%
76 | CS(=O)(=O)Nc1ccccc1N=C(c1ccccc1)c1ccccc1 | 4.92%
77 | O=C(Cn1nnc(-c2ccc3c(c2)OCO3)n1)NCc1ccco1 | -0.02%
78 | Cc1ccc(CNC(=O)C(=O)c2cn(CC(=O)N3CCOCC3)c3ccccc23)cc1 | -3.39%
79 | Cc1ccc(NC(=S)N2CCCC(c3ccccc3)=N2)cc1 | -5.08%
80 | COc1ccccc1CCCNC(=O)C1CCC(=O)N(CCN2CCOCC2)C1 (configuration not stated) | 0.93%
81 | Fc1cccc(Cc2c(-c3cccc(Cl)c3)nc3ccc(Br)cn23)c1 | -1.56%
82 | Nc1c(C(=O)NCc2ccccc2)sc2nc3c(cc12)C(=O)CCC3 | 41.5% (active)
83 | Nc1nc(SC23CC4CC(CC(C4)C2)C3)ns1 | -0.97%
84 | Cc1ccc(NS(=O)(=O)c2ccc(C(=O)NCCCN3CCOCC3)cc2)cc1 | 1.4%
85 | COc1cccc(CC(=O)N2CCN(C(=O)C(=O)c3cccc(C(F)(F)F)c3)CC2)c1 | 0.51%
86 | O=C(NC(=S)Nc1cccc(-c2ccc(CO)o2)c1)c1cccs1 | 3.14%
87 | CCC(C)(C)NC(=O)C(c1cccc(OC)c1OC)N(CC(C)C)C(=O)CCC(=O)Nc1cc(C)on1 (configuration not stated) | -7.74%
